Reference: PubChem BioAssay (NCATS)
Records with an inconclusive call do not appear. A number with no mark means an inactive call. Active and inactive are the calls of the source. Calls follow the shape of the dose curve; as a rule, active = well fitted cell-killing curve with a large enough effect; inconclusive = small, poorly fitted or top-dose-only effect, or effect the other way; inactive = no such curve, though single readings can be large or run the other way.

Assay: Viability qHTS for spleen associated tyrosine kinase inhibitor (SYKi) drug resistant MV4-11 cells (AID 1963824); also: nearly all actives have a fitted effect of over 35% in size
Settings: SYKi-resistant MV4-11 viability, CellTiter-Glo, 72 h; series mostly up to 45 µM; viability, % of control: at the top concentration
Procedure, shortened: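 SYK-inhibitor-resistant MV4-11 AML cells were seeded at 500 per well onto compound and cultured 72 hours (37 °C, 5% CO2). CellTiter-Glo was then added, and after 10 min at room temperature, luminescence gave viability.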
Potency is read from the fitted curve at half-maximal effect.

SMILES	Potency	viability, % of control
C=C1C(=O)O[C@@H]2C(OC(=O)/C(C)=C\C)/C(C)=C\C(=O)/C=C(\C)C[C@H](O)[C@@H]12 (some centres not stated)	1.01 µM (active)	
C#Cc1cccc(Nc2ncnc3cc(OC)c(OC)cc23)c1	1.64 µM (active)	
CN(C)CCCNc1c2ccccc2nc2c1[nH]c1ccccc12	0.731 µM (active)	
CC12CC(O)C(O)C=C1c1cc(O)cc(O)c1C(=O)O2 (configuration not stated)		69.1%
Nc1ccn([C@H]2O[C@@H](CO)[C@H](O)[C@H]2O)c(=O)n1	1.46 µM (active)	
O=[N+]([O-])c1ccc(-[n+]2nc(-c3ccccc3)nn2-c2ccc(I)cc2)cc1		57.5%
C=C(CO[C@@H]1O[C@H](CO[C@@H]2OC[C@](O)(CO)[C@H]2O)[C@@H](O)[C@H](O)[C@H]1O)C1Cc2cc(C(C)=O)ccc2O1 (some centres not stated)		85.9% [at 17.3 µM]
C/C1=C\CC(C)(C)/C=C/C/C(C(=O)O)=C/CC1	23.1 µM (active)	
COC(=O)c1ccnc(-c2cc(C(=O)NCCc3ccccc3)ccn2)c1		14.7%
C[C@@H]1CCC2C(C)(C)[C@H](O)CC[C@]2(C)[C@@]12Cc1c(O)cc3c(c1O2)CN([C@@H](CCC(=O)O)C(=O)O)C3=O (some centres not stated)		93.5% [at 17.3 µM]
COc1ccccc1-c1ccc(-c2cn(C(=O)N3CCCCC3Cc3ccccc3)nn2)cc1 (configuration not stated)	14.6 µM (active)	
Cn1ncnc1[C@@H]1c2n[nH]c(=O)c3cc(F)cc(c23)N[C@H]1c1ccc(F)cc1		71.3%
C[C@@H](NC(=O)[C@H](O)c1cc(F)cc(F)c1)C(=O)N[C@@H]1C(=O)N(C)c2ccccc2-c2ccccc21	18.4 µM (active)	
O=C1Cc2c([nH]c3ccc([N+](=O)[O-])cc23)-c2ccccc2N1	0.502 µM (active)	
COc1cc(C2Oc3c(O)cc(CCCO)cc3C2CO)ccc1O[C@H]1O[C@H](C)[C@@H](O)[C@H](O)[C@@H]1O (some centres not stated)		90.1% [at 17.3 µM]
CC(=O)OC1CC(O)(C(C)C)C2C(OC(=O)c3ccc(O)cc3)C=C(C)C(=O)CC12C (configuration not stated)	11.2 µM (active)	
COc1ccc2c(c1)C(c1ccc(F)cc1)=C(CN1CCCC1)CO2	20.9 µM (active)	
CC[C@@H]1C[C@]1(NC(=O)[C@@H]1C[C@@H]2CN1C(=O)[C@H](C(C)(C)C)NC(=O)OCC(C)(C)CCCCc1cccc3c1CN(C3)C(=O)O2)C(=O)NS(=O)(=O)C1CC1	18.4 µM (active)	
C[C@@H]1CC[C@]2(C(=O)O)CC[C@]3(C)C(=CCC4[C@@]5(C)C[C@@H](O)[C@@H](O)C(C)(C)C5CC[C@]43C)C2[C@]1(C)O (some centres not stated)	3.55 µM (active)	
CC1=CC2=C(C)C(=O)C(C)(O)C(O)C2CO1 (configuration not stated)		95.8%
O=C(Nc1ccc(Cl)cc1)c1ccccc1NCc1ccncc1	11.6 µM (active)	
C=C1C(=O)O[C@@H]2/C=C(/C)CC3C=C(C[C@H](OC(=O)/C(C)=C\C)[C@@H]12)C(=O)O3 (some centres not stated)	2.55 µM (active)	
C[C@@]12C[C@]3(O)O[C@H](O1)[C@]1(COC(=O)c4ccccc4)[C@H]3C[C@@]12O[C@@H]1O[C@H](COC(=O)c2ccccc2)[C@@H](O)[C@H](O)[C@H]1O		77% [at 17.3 µM]
COC1CC(=O)C23C(=O)NC(CC(C)C)C2C(C)C(C)=CC3/C=C(\C)CCC1O (configuration not stated)	7.96 µM (active)	
C/C=C(\C)C(=O)O[C@H]1C=C(CO)C(=O)[C@H](OC(C)=O)[C@H]1C(C)C	1.8 µM (active)	
Cc1c(CN(C)C(=O)/C=C/c2cnc3c(c2)CCC(=O)N3)oc2ccccc12		89%
COc1cc(Br)c(S(=O)(=O)Nc2ccc(Cl)c(O[C@@H]3CCN(C)C3)c2)cc1OC	6.51 µM (active)	
